Data on 20 compounds can be found in PubChem BioAssay (NCATS).

For assay [1], the target named is Estrogen receptor (Homo sapiens) (UniProt P03372). The assay can be described thus: qHTS assay for small molecule agonists of estrogen receptor alpha signaling (AID 588514; calls by dose curve; also: nearly all actives have a fitted effect of over 70% in size; also: potency is read from the fitted curve at half-maximal effect;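 as to activation: 0% = vehicle only and 100% = reference agonist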). An outline of the steps:
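Read-out: CCF4 fluorescence from a beta-lactamase reporter in ER-alpha-UAS-bla HEK 293 cells after 18 hrs of compound exposure at 37 C. Normalized to 20 nM 17-beta-estradiol (100%) and DMSO (0%).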
(qHTS replaces the single test concentration by a dilution series.)

In assay [2] the target is Thioredoxin reductase 1, cytoplasmic (Rattus norvegicus) (UniProt O89049). The assay can be described thus: qHTS Assay for Substrates of Mammalian Selenoprotein Thioredoxin Reductase 1 (TrxR1) (AID 488772).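 Also: series mostly up to about 57 µM; 0% is about no effect; a drop in NADPH fluorescence below the no-compound background marks a TrxR1 substrate.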 An outline of the steps:
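In this dual-purpose format, potential substrates are identified from the first fluorescence read after selenite addition, not from the 8-minute delta. Rat enzyme is preincubated with NADPH and then with compound at ~22 deg C.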

The target in assay [3] is Ubiquitin carboxyl-terminal hydrolase 1 (Homo sapiens) (UniProt O94782). In words: Inhibitors of USP1/UAF1: Pilot qHTS (AID 504865). Also: nearly all actives have a fitted effect of over 35% in size. Also: potency is read from the fitted curve at half-maximal effect. Put shortly: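 Deubiquitinase activity followed as kinetic rhodamine fluorescence release from 150 nM Ub-Rho. 1 nM USP1/UAF1 with compound, after 15 min room-temperature preincubation, in HEPES pH 7.8 buffer containing TCEP, EDTA, BSA and Tween-20.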
Ubiquitin carboxyl-terminal hydrolase 1 (Homo sapiens), sequence (O94782 whole entry, looked up): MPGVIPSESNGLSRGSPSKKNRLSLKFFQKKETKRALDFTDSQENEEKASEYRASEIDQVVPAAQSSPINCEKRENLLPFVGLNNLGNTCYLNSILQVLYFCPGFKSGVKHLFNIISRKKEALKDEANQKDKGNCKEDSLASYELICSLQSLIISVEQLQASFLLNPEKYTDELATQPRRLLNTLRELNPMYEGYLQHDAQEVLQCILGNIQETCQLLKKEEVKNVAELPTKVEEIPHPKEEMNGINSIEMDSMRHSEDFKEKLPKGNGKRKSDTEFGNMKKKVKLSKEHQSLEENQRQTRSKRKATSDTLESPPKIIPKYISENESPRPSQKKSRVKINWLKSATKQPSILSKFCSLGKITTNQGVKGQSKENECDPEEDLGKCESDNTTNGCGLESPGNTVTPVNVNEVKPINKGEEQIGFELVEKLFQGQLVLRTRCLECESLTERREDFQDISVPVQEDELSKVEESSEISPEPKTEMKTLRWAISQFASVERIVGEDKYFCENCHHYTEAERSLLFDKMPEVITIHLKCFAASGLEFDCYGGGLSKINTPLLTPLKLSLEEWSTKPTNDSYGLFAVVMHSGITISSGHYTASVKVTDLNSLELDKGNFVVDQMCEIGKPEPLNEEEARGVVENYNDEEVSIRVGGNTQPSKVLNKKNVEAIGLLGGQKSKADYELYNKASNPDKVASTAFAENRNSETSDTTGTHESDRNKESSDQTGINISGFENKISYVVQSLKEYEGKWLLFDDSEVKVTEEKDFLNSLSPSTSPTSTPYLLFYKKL

Assay [4] has as its target Cytochrome P450 2C9 (Homo sapiens) (UniProt P11712). The assay can be described thus: qHTS Assay for Inhibitors and Substrates of Cytochrome P450 2C9 (AID 883). Also: nearly all actives have a fitted effect of over 60% in size. Also: potency is read from the fitted curve at half-maximal effect. An outline of the steps:
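CYP2C9 deoxyluciferin hydroxylation, 37C, 60 min with NADPH regeneration; 10nM enzyme, 100uM Luciferin-H (KM). Glo detection reagent stopped reaction; luminescence normalized to sulphaphenazole (57uM) full inhibition.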

The nature of assay [5]: High Content Imaging Cell-Based qHTS for Inhibitors of the mTORC1 Signaling Pathway in MEF Cells (AID 2667). Also: potency is read from the fitted curve at half-maximal effect. Put shortly:
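Fixed-cell imaging of phospho-S6 (Ser235/236, Alexa-488) after 24 hrs of compound treatment at 37 degree Celsius. Signal was normalized to Hoechst, and thresholds from the highest and lowest wells split cells into % active versus % non-active.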

The target of assay [6] is DNA polymerase III PolC-type (Bacillus subtilis (strain 168)) (UniProt P13267). In words: qHTS Validation Assay for the Inhibitors of DNA Replication in Gram-Positive Bacteria (AID 485295). Also: potency is read from the fitted curve at half-maximal effect. Put shortly: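 Double-stranded DNA product detected by PicoGreen fluorescence after EDTA quench. Compound incubated with B. subtilis holoenzyme (PolC, beta subunit, SSB, primase) before substrate addition; primed replication of M13Gori with dNTPs and NTPs at room temperature; DMSO defines 0% inhibition.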

The target of assay [7] is Endonuclease 4 (Escherichia coli (strain K12)) (UniProt P0A6C1). The assay can be described thus: Counterscreen for APE1 Inhibitors: qHTS Validation Assay for Inhibitors of Endonuclease IV (AID 1708). Also: % is scaled to controls: 0 for no effect and ±100 for the full control effect. An outline of the steps:
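Measured as reaction progress, the fluorescence gain between first and third kinetic reads after adding 50 nM TAMRA/BHQ-2 THF duplex to 2 nM enzyme preincubated 15 min with compound; 2 mM MgCl2, pH 7.5.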

The target of assay [8] is DNA repair nuclease/redox regulator APEX1 (Homo sapiens) (UniProt P27695). The assay can be described thus: qHTS Validation Assay for Inhibitors of the Human Apurinic/apyrimidinic Endonuclease 1 (APE1) (AID 1705; also: potency is read from the fitted curve at half-maximal effect). Put shortly:
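Activity read as rising fluorescence (598 nm emission, 525 nm excitation) from incision of a TAMRA/BHQ-2 duplex carrying a THF abasic site (50 nM). Compound and enzyme sat 15 min at RT before substrate start; signal change between first and third 60-s reads.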

Assay [9] in a line: qHTS for differential inhibitors of proliferation of Plasmodium falciparum line 3D7 (AID 1876). Also: potency is read from the fitted curve at half-maximal effect.
For assay [10], the target named is Peroxisome proliferator-activated receptor gamma (Homo sapiens) (UniProt P37231). In words: qHTS assay for small molecule antagonists of peroxisome proliferator-activated receptor gamma signaling (AID 588537; active = well fitted inhibition curve with a large enough effect in the signal ratio, with a control signal flat, not every such curve was filed as active; the % refers to the signal ratio;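 also: reporter cells co-stimulated with 50 nM rosiglitazone agonist during compound treatment; % of control where 0% means no effect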). Put shortly: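 HEK293 cells, PPAR-gamma-UAS-bla, 3000/well. Pre-incubation 6-6.5 h, 37 C. Compound titration with rosiglitazone 50 nM final, 16 h. CCF4 dye, 2 h RT, dual-emission fluorescence.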
Peroxisome proliferator-activated receptor gamma (Homo sapiens), sequence (P37231 whole entry, looked up): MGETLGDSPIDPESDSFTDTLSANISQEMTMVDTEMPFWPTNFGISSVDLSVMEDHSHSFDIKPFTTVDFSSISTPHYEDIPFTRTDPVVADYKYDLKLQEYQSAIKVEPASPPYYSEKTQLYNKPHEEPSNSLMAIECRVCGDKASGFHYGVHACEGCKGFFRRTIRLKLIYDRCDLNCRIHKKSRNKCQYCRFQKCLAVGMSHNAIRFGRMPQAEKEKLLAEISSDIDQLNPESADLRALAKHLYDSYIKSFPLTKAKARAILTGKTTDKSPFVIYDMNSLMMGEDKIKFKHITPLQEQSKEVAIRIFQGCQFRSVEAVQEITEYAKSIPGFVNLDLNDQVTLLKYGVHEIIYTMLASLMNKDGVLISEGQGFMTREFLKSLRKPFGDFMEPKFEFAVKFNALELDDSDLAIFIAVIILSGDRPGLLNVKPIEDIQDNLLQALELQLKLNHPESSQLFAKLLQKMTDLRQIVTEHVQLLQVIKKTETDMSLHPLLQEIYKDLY

The nature of assay [11]: qHTS for differential inhibitors of proliferation of Plasmodium falciparum line D10 (AID 1877).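 Also: potency is read from the fitted curve at half-maximal effect; parasites grown with compound for 72 h before DNA staining.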
Assay [12] in a line: qHTS for differential inhibitors of proliferation of Plasmodium falciparum line HB3 (AID 1886).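 Also: potency is read from the fitted curve at half-maximal effect; parasites grown with compound for 72 h before SYBR Green readout.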 The note with it: Potency: Plasmodium falciparum HB3 proliferation inhibition.
Assay [13] deals with Flap endonuclease 1 (Homo sapiens) (UniProt P39748). The assay can be described thus: qHTS Validation Assay for the Inhibitors of Human Flap endonuclease 1 (FEN1) (AID 488816). Also: potency is read from the fitted curve at half-maximal effect. Put shortly: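 Steps: add FEN1 (10 nM reagent) or buffer only; pin compounds; hold 15 min at room temperature; start with substrate, 50 nM final; read at 0 and 15 min; correct, normalize and fit a four-parameter Hill curve.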
Flap endonuclease 1 (Homo sapiens), sequence (P39748 whole entry, looked up): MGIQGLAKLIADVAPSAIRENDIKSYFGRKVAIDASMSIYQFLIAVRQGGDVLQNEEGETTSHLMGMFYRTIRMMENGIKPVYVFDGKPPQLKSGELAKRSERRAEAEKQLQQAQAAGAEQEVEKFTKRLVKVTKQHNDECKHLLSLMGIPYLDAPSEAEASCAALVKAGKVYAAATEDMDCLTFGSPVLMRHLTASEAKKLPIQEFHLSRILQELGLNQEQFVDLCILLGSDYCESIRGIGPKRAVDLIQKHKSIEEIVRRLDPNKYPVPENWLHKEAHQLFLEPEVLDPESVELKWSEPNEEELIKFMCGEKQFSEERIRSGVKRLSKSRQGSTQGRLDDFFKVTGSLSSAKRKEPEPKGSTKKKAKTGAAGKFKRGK

A short description of assay [14]: Cytometry Cell-Based qHTS for Inhibitors of the mTORC1 Signaling Pathway in MEF cells (AID 2668). Also: potency is read from the fitted curve at half-maximal effect. An outline of the steps: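 Phospho-rpS6 (Ser235/236) immunofluorescence over PI signal, scored as % positive cells using thresholds from 7.5 nM rapamycin and DMSO wells, after 24 h compound exposure of WT-Tsc2-rescued Tsc2-/-, p53-/- MEFs. PI cell count recorded for viability.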

In assay [15] the target is Thioredoxin reductase 1, cytoplasmic (Rattus norvegicus) (UniProt O89049). In words: qHTS Assay for Inhibitors of Mammalian Selenoprotein Thioredoxin Reductase 1 (TrxR1) (AID 488773). Also: nearly all actives have a fitted effect of over 40% in size. Also: potency is read from the fitted curve at half-maximal effect. The conditions noted are these: Potency: inhibition. Put shortly: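 Inhibition is scored from the loss of NADPH fluorescence between first and last reads of an 8-min kinetic run. Selenite (400 uM) was the substrate, added after 15 min compound preincubation at room temperature.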
Thioredoxin reductase 1, cytoplasmic (Rattus norvegicus), sequence (O89049 whole entry, looked up): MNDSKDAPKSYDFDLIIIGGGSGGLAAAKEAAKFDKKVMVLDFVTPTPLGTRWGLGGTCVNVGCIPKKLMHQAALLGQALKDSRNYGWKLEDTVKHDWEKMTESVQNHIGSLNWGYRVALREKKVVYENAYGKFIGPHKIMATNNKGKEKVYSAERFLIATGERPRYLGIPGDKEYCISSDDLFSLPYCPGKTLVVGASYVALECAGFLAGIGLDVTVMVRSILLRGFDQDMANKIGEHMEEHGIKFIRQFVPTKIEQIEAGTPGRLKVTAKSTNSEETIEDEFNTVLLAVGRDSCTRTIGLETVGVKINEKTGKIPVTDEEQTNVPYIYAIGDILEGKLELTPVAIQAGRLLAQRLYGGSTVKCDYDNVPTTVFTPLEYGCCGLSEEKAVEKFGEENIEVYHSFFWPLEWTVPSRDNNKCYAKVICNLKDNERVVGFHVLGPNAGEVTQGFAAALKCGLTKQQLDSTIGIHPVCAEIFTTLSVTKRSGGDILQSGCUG

Assay [16] in a line: Validation screen for small molecules that induce DNA re-replication in MCF 10A normal breast cells (AID 463097). Also: potency is read from the fitted curve at half-maximal effect; nearly all actives have a fitted effect of over 60% in size. An outline of the steps: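 Read-out is Hoechst total nuclear intensity by fluorescence scanning imager, flagging increased high-DNA-content nuclei. Compounds were incubated with MCF 10A cells for 48 hr (37 C, 5% CO2) before 40 min staining.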
Assay [17] has as its target Mitogen-activated protein kinase 10 (Mus musculus) (UniProt Q61831). The assay can be described thus: JNK3 AlphaScreen Assay (AID 530; active = well fitted curve in either direction with a large enough effect, not every such curve was filed as active;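 also: kinase came from lysate of stimulated human HepG2 cells; signal reports phosphorylation of biotinylated GST-cJun 1-79 at Ser73 with 10 µM ATP; series mostly up to about 57 µM; % is scaled to controls: 0 for no effect and ±100 for the full control effect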). An outline of the steps: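 Biotinylated GST-cJun(1-79) served as substrate for JNK3 in HepG2 lysates stimulated with IL-1beta and TNF-alpha. ATP was 10 uM final, pH 7.6. Ser73 phosphorylation was quantified by AlphaScreen (680 nm excitation).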
A general note: In Alpha technology, singlet oxygen from a donor bead excites a nearby acceptor bead.

Assay [18] in a line: qHTS assay for small molecule antagonists of peroxisome proliferator-activated receptor delta signaling (AID 588535; active = well fitted inhibition curve with a large enough effect in the signal ratio, with a control signal flat, not every such curve was filed as active; the % refers to the signal ratio;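 as to max response: cells co-treated with a PPAR-delta agonist as stimulator during compound exposure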). The conditions noted are these: HEK293T PPARd-UAS-bla, beta-lactamase FRET ratio, 18 h; 460 nm channel. Put shortly: (§1)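 Compounds tested in titration on PPAR-delta-UAS-bla HEK293T cells grown in charcoal/dextran-stripped serum (2%); beta-lactamase activity read via CCF4 emission at 460 and 530 nm.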

The target in assay [19] is Peroxisome proliferator-activated receptor delta (Homo sapiens) (UniProt Q03181). The description is as above. Put shortly: as §1
Peroxisome proliferator-activated receptor delta (Homo sapiens), sequence (Q03181 whole entry, looked up): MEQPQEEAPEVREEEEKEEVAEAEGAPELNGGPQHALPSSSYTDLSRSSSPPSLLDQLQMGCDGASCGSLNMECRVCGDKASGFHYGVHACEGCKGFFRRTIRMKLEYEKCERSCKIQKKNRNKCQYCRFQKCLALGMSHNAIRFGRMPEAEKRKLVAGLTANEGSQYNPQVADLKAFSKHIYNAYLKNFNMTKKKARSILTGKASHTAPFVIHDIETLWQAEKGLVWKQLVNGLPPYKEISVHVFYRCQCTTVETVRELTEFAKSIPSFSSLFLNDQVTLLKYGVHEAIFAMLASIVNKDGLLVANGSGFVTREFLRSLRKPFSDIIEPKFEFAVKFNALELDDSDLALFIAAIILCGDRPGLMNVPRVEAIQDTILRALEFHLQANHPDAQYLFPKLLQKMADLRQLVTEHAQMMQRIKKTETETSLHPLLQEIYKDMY
Assay [20] in a line: qHTS assay to identify small molecules that stimulate interleukin-8 (IL-8) secretion (AID 651758; active = well fitted activation curve with a large enough effect in the signal ratio; the % refers to the signal ratio; also: 0% is about no effect). Put shortly:
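Quantitative HTS in THP-1 monocytic cells at 2000 cells per well, with 16 hrs compound incubation at 37 C. IL-8 in the medium was then quantified by HTRF immunoassay, read after 1-3 hrs at room temperature.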

Where “and” joins values, the source holds several entries; their conditions need not be identical. Equal values may be shown once. Records with an inconclusive call do not appear. Calls of active or inactive are those of the source. Unless noted, calls follow the shape of the dose curve; as a rule, active = well fitted curve in the direction sought with a large enough effect; inconclusive = small, poorly fitted or top-dose-only effect, or another doubt; inactive = no such curve, though single readings can be large; an effect the other way counts as inactive or inconclusive.

Estrogen receptor (Homo sapiens), sequence (P03372 whole entry, looked up): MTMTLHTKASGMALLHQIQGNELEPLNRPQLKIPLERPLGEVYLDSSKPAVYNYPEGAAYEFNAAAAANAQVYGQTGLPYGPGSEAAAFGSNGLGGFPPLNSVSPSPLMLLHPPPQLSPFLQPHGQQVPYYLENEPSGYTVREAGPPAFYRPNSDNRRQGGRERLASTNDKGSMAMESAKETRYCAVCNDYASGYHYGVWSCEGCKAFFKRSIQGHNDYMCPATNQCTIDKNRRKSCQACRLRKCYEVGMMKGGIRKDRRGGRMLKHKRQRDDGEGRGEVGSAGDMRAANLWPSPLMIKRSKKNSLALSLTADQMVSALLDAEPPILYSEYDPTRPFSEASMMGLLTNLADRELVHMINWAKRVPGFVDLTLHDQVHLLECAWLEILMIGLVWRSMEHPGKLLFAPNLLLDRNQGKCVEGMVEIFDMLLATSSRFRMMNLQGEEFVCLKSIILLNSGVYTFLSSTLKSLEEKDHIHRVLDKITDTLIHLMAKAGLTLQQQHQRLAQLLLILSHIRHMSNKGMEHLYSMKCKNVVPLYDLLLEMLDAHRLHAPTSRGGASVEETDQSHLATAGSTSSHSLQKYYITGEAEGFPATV
DNA repair nuclease/redox regulator APEX1 (Homo sapiens), sequence (P27695 whole entry, looked up): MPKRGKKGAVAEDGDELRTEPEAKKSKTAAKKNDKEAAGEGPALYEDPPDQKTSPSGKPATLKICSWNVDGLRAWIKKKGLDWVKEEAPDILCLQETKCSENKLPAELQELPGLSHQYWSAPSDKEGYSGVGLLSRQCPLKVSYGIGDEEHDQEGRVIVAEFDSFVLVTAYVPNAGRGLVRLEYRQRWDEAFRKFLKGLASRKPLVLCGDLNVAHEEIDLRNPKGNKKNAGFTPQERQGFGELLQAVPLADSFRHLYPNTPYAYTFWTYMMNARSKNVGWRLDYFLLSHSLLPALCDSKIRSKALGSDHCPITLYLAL
Cytochrome P450 2C9 (Homo sapiens), sequence (P11712 whole entry, looked up): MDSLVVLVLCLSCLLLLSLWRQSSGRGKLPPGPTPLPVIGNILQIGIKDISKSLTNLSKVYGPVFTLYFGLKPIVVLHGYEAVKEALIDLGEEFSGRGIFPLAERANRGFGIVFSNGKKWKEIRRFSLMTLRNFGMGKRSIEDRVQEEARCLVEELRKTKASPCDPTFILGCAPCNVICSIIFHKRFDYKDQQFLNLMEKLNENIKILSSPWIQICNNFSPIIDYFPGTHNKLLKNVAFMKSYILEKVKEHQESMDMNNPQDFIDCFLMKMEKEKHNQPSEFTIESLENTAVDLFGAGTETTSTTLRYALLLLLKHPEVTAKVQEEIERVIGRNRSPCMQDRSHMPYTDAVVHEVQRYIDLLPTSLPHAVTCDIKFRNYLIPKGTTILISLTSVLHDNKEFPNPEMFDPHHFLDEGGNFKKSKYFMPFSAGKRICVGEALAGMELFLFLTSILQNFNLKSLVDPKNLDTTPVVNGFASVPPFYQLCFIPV

With `O=C1c2cccc(O)c2C(=O)c2c(O)cc(CO)cc21`, the Potency in assay [1] is 20 µM (active).

For the compound `Nc1nc(N)c2nc(CNc3ccc(C(=O)NC(CCC(=O)O)C(=O)O)cc3)cnc2n1` (configuration not stated), in [2], the call was inactive. The Potency entry in assay [3] is “inactive”.

On to `O=C1Nc2ccc(I)cc2/C1=C/c1cc(Br)c(O)c(Br)c1`, for which the Potency in assay [4] is 0.0794 µM (active).

For the compound `CN1C2CCC1CC(OC(=O)C(CO)c1ccccc1)C2` (configuration not stated), the Potency result in assay [5] and in assay [6] was “inactive” in each case.

On to `CC(C)NC[C@H](O)COc1cccc2[nH]ccc12`, for which the compound was classed as inactive in assay [7].

On to `NO`, for which, in assay [8], the Potency result is “inactive”. For the same compound, in assay [9], the Potency was 12.6 µM (active).

As for `CC(C)COC(=O)c1ccccc1C(=O)OCC(C)C`, the Potency entry in assay [1] and in assay [10] was “inactive” each time.

For `N#C/C(=C\c1ccc(O)c(O)c1)C(=O)NCCCNC(=O)/C(C#N)=C/c1ccc(O)c(O)c1`, the compound was called inactive in assay [7]. For the same compound, the Potency is 2.24 µM (active) in [9]; 2.24 µM (active) in assay [11]; 2 µM (active) in assay [12]; 21.2 µM (active) in [6]; 0.67 µM (active) in [13].

Take `Oc1ccccc1O`: the Potency was 35.5 µM (active) in assay [8], 10.4 µM (active) in assay [14], 11.9 µM (active) in [15] and 5.97 µM (active) in assay [13]. Moreover, the result in assay [7] was inactive.

Consider `O=c1oc(Cl)c(Cl)c2ccccc12`, for which the Potency in assay [5] was 18.5 µM (active); in assay [16], 5.01 µM (active); in assay [15], 7.52 µM (active); in assay [3], 12.6 µM (active).

Take `CN1[C@@H](CC(=O)c2ccccc2)CCC[C@H]1C[C@H](O)c1ccccc1`: the Potency entry in [13] was “inactive”.

Consider `CC(=O)/C=C/c1ccccc1`, for which the compound was called inactive in [17] and in [19]. In [18], the max response is 11.6%. The Potency entry in [20] is “inactive”.

As for `COC1=CC(=O)OC(CCc2ccc3c(c2)OCO3)C1` (configuration not stated), the compound was called inactive in assay [17]. The Potency entry in [10] and in assay [20] was “inactive” in each case.

Consider `c1ccc(Nc2ccc3ccccc3c2)cc1`, for which the max response in [18] is 41.7% and -2.21%. Also, the compound was called inactive in assay [19].

With `Nc1nc2[nH]c(=O)cnc2c(=O)[nH]1`, the compound was classed as inactive in assay [2]. The Potency entry in [15] was “inactive”.

As for `COc1cc([C@@H]2c3cc4c(cc3[C@H](O)C3COC(=O)[C@@H]32)OCO4)cc(OC)c1OC` (some centres not stated), the results for the Potency in [12], in [14] and in assay [16] were 15.8 µM (active), 0.0465 µM (active) and 0.0355 µM (active), respectively. In addition, the Potency result in assay [3] was “inactive”.

`Nc1nc2ccc(Cl)cc2c2nc(-c3ccco3)nn12`: in assay [4], the Potency result was “inactive”. In addition, in assay [14], the Potency is 5.85 µM (active).

Take `c1ccc2c(c1)-c1cccc3cccc-2c13`: the max response in assay [18] is 27.3%. In assay [19], the result was inactive. Also, in [10], the Potency result is “inactive”.

With `CCOC(=O)c1ccccc1N`, the call in assay [17] was inactive. In addition, the Potency entry in assay [1] was “inactive”.

In the case of `CCCCCCCCCC[Si](C)(C)CCC(=O)NC(Cc1ccc(C)cc1)c1ccccc1` (configuration not stated), the results for the Potency in assay [9], in [11] and in [12] were 2.82 µM (active), 3.55 µM (active) and 2.82 µM (active), respectively.
